From PubChem BioAssay AID504441 (Broad Institute, 2011)
Screen size: about 310,000 compounds; about 1,300 (0.42%) were called active. This is one part of a sample in which actives are shown more often than they occur. Values without a mark were called inactive. Cut-off read from the data, not from the text of the source: active = inhibition above about 50%; inactive = the rest.

What follows are molecules tested against Dual specificity tyrosine-phosphorylation-regulated kinase 1A (Rattus norvegicus) (UniProt Q63470) (assay: inhibition of Dyrk1A kinase activity – biochemical, single point, plate reader, primary screen (AID 504441;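 note: plate controls were vehicle with enzyme for no effect and no enzyme for full effect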)). Conditions: ADP-Glo luminescence, NFATc1 peptide, at 12.5 µM, stronger effect = higher value.

| SMILES | inhibition |
| --- | --- |
| CCc1n[nH]c(=S)n1/N=C/c1c[nH]c2ccc(Br)cc12 | 50.2% (active) |
| O=S1(=O)CSCS(=O)(=O)C1 | -4.37% |
| CCOc1cccc(/C=N/N2C(=O)CSC2=S)c1O | 6.88% |
| O=C(OC12CC3CC(CC(C3)C1)C2)c1ccc(NCc2cc(O)ccc2O)cc1 | 1.7% |
| CCOc1cc(/C=C2\SC(N3CCCC(C)C3)=NC2=O)ccc1O (stereo not drawn) | 31.5% |
| CC(=O)OC1CCC2C3CCC4=C(CC(F)C(=O)C4)C3CCC12C (stereo not drawn) | -2.02% |
| COc1ccc(Cl)cc1C=CC=Nc1ccc(S(N)(=O)=O)cc1 | -0.507% |
| CC(C)C(=O)Nc1cccc(C(=O)Nc2ccc3c(c2)OCO3)c1 | -2.73% |
| COC(=O)C(C)Oc1ccc2c(c1)O/C(=C\c1cccc(Br)c1)C2=O (stereo not drawn) | -2.95% |
| CCC1([N+](=O)[O-])COC(c2ccc(C(C)C)cc2)OC1 (stereo not drawn) | -3.06% |
| CCOCCCNC(=O)C(NC(=O)c1ccccc1O)c1ccccc1 (stereo not drawn) | 2.95% |
| O=C1c2ccccc2C(=O)C1C(=O)C1CC1 | -4.93% |
| CCc1cc2c(N3CCN(c4nnc(CC)s4)CC3)ncnc2s1 | 25.4% |
| Cc1noc(C)c1-c1ccc2ncnc(NC(C)c3ccco3)c2c1 (stereo not drawn) | 58% (active) |
| COc1ccc(NC(=O)CCN2C(=O)/C(=C/c3ccc4c(c3)OCO4)SC2=S)cc1 | -2.32% |
| NNC(=O)c1nnn(-c2nonc2N)c1CN1CCCC1 | 15.1% |
| CCC1(C)COC(c2ccc(OC)c(OC)c2)OC1 (stereo not drawn) | 2.1% |
| COc1ccc(C(CNC(=O)c2cccc(S(=O)(=O)Nc3ccc(Br)cc3)c2)N(C)C)cc1 (stereo not drawn) | -0.345% |
| CC(C)c1ccc(C=NNc2ccc([N+](=O)[O-])cn2)cc1 | -3.91% |
| CCOCCCNC(=O)C(NC(=O)c1ccc(=O)[nH]c1)c1ccc(Cl)cc1 (stereo not drawn) | 62.1% (active) |
| O=C(Cc1ccc(Cl)c(Cl)c1)Nc1ccc(SC(F)F)cc1 | -0.116% |
| COc1ccc2c(Cl)c(C(=O)NCc3ccco3)sc2c1 | 54.5% (active) |

| SMILES | inhibition |
| --- | --- |
| O=C(NCCC1=CCCCC1)c1ccc(-n2cncn2)cc1 | 4.88% |
| COc1ccc2oc(N)nc2c1 | 7.05% |
| COc1ccc2oc(C(=O)NCc3ccco3)c(C)c2c1 | 19.2% |
| CNN/C(N=Cc1ccc([N+](=O)[O-])s1)=N\S(=O)(=O)c1cc(C)c(Cl)cc1SCc1ccccc1 | 1.25% |
| COc1cccc2cc(-c3cc(=O)oc4cc(C)c(O)cc34)oc12 | -4.38% |
| Cc1cc(C(=O)N/N=C/c2ccc(O)c([N+](=O)[O-])c2)c(C)n1-c1ccc(F)cc1 | -6.46% |
| C[C@H]1CN([C@@H](C)CO)C(=O)Cc2cc(NC(=O)Cc3ccccc3)ccc2O[C@H]1CN(C)S(=O)(=O)c1cccs1 | -0.989% |
| CCOC(=O)Cn1c(-c2cccnc2Cl)nc2ccccc21 | 80.1% (active) |
| COc1ccc(C(=O)N(C)Cc2ccc(OC)c(OC)c2OC)cc1S(=O)(=O)N1CCOCC1 | -3.97% |
| CCOC(=O)C1C(c2ccc(O)cc2)NC(=O)NC1(O)C(F)(F)F (stereo not drawn) | 2.32% |
| N#CC1=C(N)Oc2cc(N)ccc2C1c1ccccc1 (stereo not drawn) | 0.0153% |
| CC1CCN(C2=NC(=O)/C(=C/c3ccc(O)cc3)S2)CC1 | 22.4% |
| COc1ccccc1C(=O)c1ccccc1C(=O)c1ccccc1 | 1.1% |
| Cc1cccc(NC(=S)N2CCC(C(=O)c3ccc(F)cc3)CC2)c1 | 10.4% |
| O=C1/C(=C/c2ccc3c(c2)OCO3)Oc2cc(OCC(=O)N3CC(O)C[C@H]3C(=O)O)ccc21 (stereo partly drawn) | 70.2% (active) |
| N#Cc1cccc(CN2CCC(=O)N(CCO)CC2)c1 | 12.9% |
| COCCN(C(=O)C(C)N1C(=O)c2ccccc2C1=O)c1c(N)n(CC(C)C)c(=O)[nH]c1=O (stereo not drawn) | -2.22% |
| O=C1/C(=C\c2ccc([N+](=O)[O-])cc2)CS(=O)(=O)C/C1=C/c1ccc([N+](=O)[O-])cc1 | 2.21% |
| CCN1C(=NCCc2cccnc2)N[C@@H](c2ccccc2)C(C(=O)OC)=C1C | 53.7% (active) |
| Oc1ccc(-c2[nH]ncc2-c2nc3ccccc3s2)c(O)c1 | 66.5% (active) |
| CC(NC(=O)c1ccccc1)C(=O)OCC(=O)Nc1cccc(S(=O)(=O)N2CCCC2)c1 (stereo not drawn) | 1.68% |
| COc1cccc(NC(=S)N(CCc2c(C)[nH]c3ccccc23)Cc2ccco2)c1 | 7.39% |

| SMILES | inhibition |
| --- | --- |
| COc1ccc(Oc2cn[nH]c2-c2ccc(OC)cc2O)cc1 | 11.8% |
| CN(CCc1ccccc1)C(=O)c1cccc(NC(=O)Cc2cccc(NC(=O)C3CCCN(C(=O)C4CCC4)C3)c2)c1 (stereo not drawn) | -0.693% |
| O=C(Cc1ccc(S(=O)(=O)N2CCOCC2)s1)Nc1ccc(Br)c(C(F)(F)F)c1 | 0.772% |
| O=c1nc(NO)ccn1C1CCCO1 (stereo not drawn) | -3% |
| O=C(NN=CC=Cc1ccccc1)C(O)C(O)C(=O)NN=CC=Cc1ccccc1 (stereo not drawn) | 1.04% |
| O=C1N=C(N2CCCC2)S/C1=C\c1cccc(Br)c1 | -2.99% |
| COc1ccc(OC)c(Cc2cnc3nc(N)nc(N)c3c2C)c1 | -1.98% |
| COC[C@@H]1NS(=O)(=O)c2ccc(Br)cc2O[C@H]1c1ccccc1 | 7.26% |
| C#CCOCCOCCOCCNc1nc(N2CCN(C(=O)Cn3cc(CCO)nn3)CC2)nc(N2CCN(C(=O)Cn3cc(CCCN=C(N)N)nn3)CC2)n1 | 4.84% |
| CCn1c(NC(=O)c2ccccc2)c(-c2cccs2)c(=O)c2ccccc21 | 65.9% (active) |
| CCCN(CC(=O)Nc1ccccc1C)C(=O)c1ccc(OCC(=O)N2CCOCC2)c(OCC)c1 | -7.61% |
| O=C(OCCOc1ccccc1Cl)c1cc(S(=O)(=O)N2CCCCC2)ccc1N1CCOCC1 | -7.28% |
| NC(=S)c1ccc(C(N)=S)o1 | 61.8% (active) |
| O=C(CC1SCCNC1=O)Nc1ccc(Cl)c(Cl)c1 (stereo not drawn) | -4.03% |
| O=C(CC(O)(C(F)(F)F)C(F)(F)F)Nc1ccc(Cl)c(Cl)c1 | 53.9% (active) |
| COC(=O)C1=C(C)N(Cc2ccccc2)C(=NCCCOC(C)C)N[C@H]1c1ccccc1 | -6.8% |
| O=C(Nc1cccc(-c2nc3ccccc3[nH]2)c1)c1ccc(C(=O)Nc2cccc(-c3nc4ccccc4[nH]3)c2)cc1 | 4.53% |
| CN(C)C(=S)N=c1ssc(=S)n1Cc1ccco1 | 0.385% |
| CC(C)c1cc(N=O)cc(C(C)C)c1O | 7.15% |
| Oc1ccc(-c2nc3ccccc3nc2-c2ccc(O)cc2O)c(O)c1 | 76.3% (active) |
| CC1CCCN(C(=O)Cn2c(=O)oc3cc(S(=O)(=O)N4CCCCC4C)ccc32)C1 (stereo not drawn) | 0.0944% |
| COc1ccc(-c2cc(=O)c3c(O)cc(O[C@@H]4O[C@H](CO[C@@H]5O[C@@H](C)[C@H](O)[C@@H](O)[C@H]5O)[C@@H](O)[C@H](O)[C@H]4O)cc3o2)cc1O | -6.42% |

| SMILES | inhibition |
| --- | --- |
| Cc1nn(-c2ncccn2)c2c1C(=O)CC(C)(C)C2Br (stereo not drawn) | 6.11% |
| CCn1c(=O)c2cc(C(=O)Nc3cccc(C(C)=O)c3)sc2c2ccccc21 | -0.698% |
| O=C1N=C(N2CCc3ccccc3C2)S/C1=C\c1ccc(O)cc1 | 70.6% (active) |
| CCOC(=O)c1cccc(NC(=O)CCc2nnc3ccc(N4CCOCC4)nn23)c1 | 2.86% |
| CCc1ccc(C(=O)C(C)OC(=O)CN2C(=O)NC3(CCCC3)C2=O)cc1 (stereo not drawn) | 0.139% |
| O=C1NC(=O)C(CCc2ccccc2)(c2ccccc2)N1 (stereo not drawn) | -4.85% |
| CCOC(=O)COc1cc(O)c2c(=O)cc(-c3ccccc3)oc2c1 | -1.6% |
| Oc1ccc2nc(Cc3ccccc3)[nH]c2c1 | 10.9% |
| Nc1nonc1-n1nnc(C(=O)N/N=C\c2ccncc2)c1CN1CCCCC1 | 77.4% (active) |
| O=C(NCC1CCCCC1)NCC1CCCCC1 | 7.91% |
| COc1ccccc1N(CC(=O)Nc1c(C)n(C)n(-c2ccccc2)c1=O)S(=O)(=O)c1ccccc1 | 8.43% |
| O=C1CSC(=S)N1/N=C/c1ccc(O)c([N+](=O)[O-])c1 | 90.8% (active) |
| COc1cccc(C=CC(=O)C=CC=Cc2ccccc2)c1 | -2.98% |
| Cc1ccc(-n2c(C)cc(/C=N/Nc3ccc([N+](=O)[O-])cn3)c2C)c(C)c1 | -4.85% |
| Oc1cccc(CCc2ccccn2)c1 | 7.91% |
| O=[N+]([O-])c1ccccc1/C=N/n1c(COc2ccccc2)n[nH]c1=S | -1.54% |
| CCOc1ccc(S(=O)(=O)N2CCN(C(=O)c3oc4ccccc4c3C)CC2)cc1 | 3.49% |
| Cc1ccccc1Nc1nc(-c2cccnc2)cs1 | 9.73% |
| COc1ccc(CNCCCNCc2ccc(OC)c(OC)c2)cc1OC | -3.55% |
| CN(CCc1ccccc1)C(=O)c1cccc(NC(=O)Cc2cccc(NC(=O)C3CCCN(C(=O)CCc4ccccc4)C3)c2)c1 (stereo not drawn) | 0.419% |
| CC(C)(C)OC(=O)N(Cc1ccccc1)Cc1ccc(OCc2cccc(NC(=O)c3ccccc3)c2)cc1 | -3.26% |
| CCCN(C(=O)COC(=O)CNS(=O)(=O)c1ccc(NC(C)=O)cc1)C1CCS(=O)(=O)C1 (stereo not drawn) | 7.58% |
